# About 680 (34%) of roughly 2,000 compounds were called active. No stated cut-off is given here; in the data, active means inhibition mostly above about 28% (no sharp cut-off); inactive means mostly below about 22%. Not all results are given here.
# Test: PMA/ionomycin-induced NF-kB reporter inhibitors, 697 retest, confirmation, B-cell NF-kB inhibitor project, cell-based, luminescence, single concentration (AID 449746)
# Details: 697 B-cell NF-kB luciferase, 16 h, at 4 µM, stronger effect = higher value
row,Structure (SMILES),inhibition
1,CCCCCCCCCCCCn1ccc(=N)cc1,50% (active)

# From PubChem BioAssay AID449746 (Sanford-Burnham Center for Chemical Genomics, 2010)
